Measured values as given in PubChem BioAssay (NCATS).
Inconclusive results are not listed. The source made the active and inactive calls. Unless noted, calls come from the whole dose curve; as a rule, active = well fitted curve in the direction sought with a large enough effect; inconclusive = small, poorly fitted or top-dose-only effect, or another doubt; inactive = no such curve, though single readings can be large; an effect the other way counts as inactive or inconclusive.

What was measured:
[1] = molecular target: Lysosomal acid glucosylceramidase (Homo sapiens) (UniProt P04062); assay: Glucocerebrosidase-p2 (AID 348; in the data active = potency below about 10 µM; note: potency is the fitted concentration of half-maximal effect); settings: purified GBA, blue fluorogenic substrate, 40 min
Lysosomal acid glucosylceramidase (Homo sapiens), sequence (P04062 whole entry, looked up): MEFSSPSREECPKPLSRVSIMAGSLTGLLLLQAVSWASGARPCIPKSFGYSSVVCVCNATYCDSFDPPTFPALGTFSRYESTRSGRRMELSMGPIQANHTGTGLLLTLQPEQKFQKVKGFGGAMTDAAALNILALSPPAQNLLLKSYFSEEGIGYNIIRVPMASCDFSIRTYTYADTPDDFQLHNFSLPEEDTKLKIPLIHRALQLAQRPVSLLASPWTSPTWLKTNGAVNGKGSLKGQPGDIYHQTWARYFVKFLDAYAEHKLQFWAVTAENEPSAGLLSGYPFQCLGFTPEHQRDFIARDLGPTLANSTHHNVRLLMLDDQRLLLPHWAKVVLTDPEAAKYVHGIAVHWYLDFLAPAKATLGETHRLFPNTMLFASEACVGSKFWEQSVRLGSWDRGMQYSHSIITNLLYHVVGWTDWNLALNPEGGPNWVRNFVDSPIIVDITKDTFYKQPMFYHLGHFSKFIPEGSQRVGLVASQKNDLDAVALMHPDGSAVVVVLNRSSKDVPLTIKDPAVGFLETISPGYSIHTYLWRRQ
Procedure, shortened: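 Compounds titrated from 0.6 nM upwards against 0.2 nM enzyme in pH 5.9 citric acid/KH2PO4, taurocholate, tween-20; blue fluorogenic substrate 80 uM, 40 min room temperature, stopped and read Ex 365/Em 440 for AC50.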

[2] = AP1 Signaling Pathway (AID 357; active = well fitted curve in either direction with a large enough effect, not every such curve was filed as active;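 note: ME-180 reporter cells stimulated with EGF at its EC50 level; % is set by controls: 0 for no effect and ±100 for the full control effect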); settings: ME-180 AP-1-bla reporter, EGF-induced, beta-lactamase ratio, 5 h; at 7.69 µM (top of the series) unless noted
Procedure, shortened: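 Titration-series screen for positive or negative modulators of EC50 EGF-induced signaling in ME-180 cells carrying an AP-1-driven beta-lactamase reporter. After 5 hours at 37 degrees Celsius, CCF4 460nm/530nm emission ratio gave %Activity; AC50 values derived.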

[3] = molecular target: Cytochrome P450 1A2 (Homo sapiens) (UniProt P05177); assay: p450-cyp1a2 (AID 410; calls by dose curve; note: potency is the fitted concentration of half-maximal effect)
Cytochrome P450 1A2 (Homo sapiens), sequence (P05177 whole entry, looked up): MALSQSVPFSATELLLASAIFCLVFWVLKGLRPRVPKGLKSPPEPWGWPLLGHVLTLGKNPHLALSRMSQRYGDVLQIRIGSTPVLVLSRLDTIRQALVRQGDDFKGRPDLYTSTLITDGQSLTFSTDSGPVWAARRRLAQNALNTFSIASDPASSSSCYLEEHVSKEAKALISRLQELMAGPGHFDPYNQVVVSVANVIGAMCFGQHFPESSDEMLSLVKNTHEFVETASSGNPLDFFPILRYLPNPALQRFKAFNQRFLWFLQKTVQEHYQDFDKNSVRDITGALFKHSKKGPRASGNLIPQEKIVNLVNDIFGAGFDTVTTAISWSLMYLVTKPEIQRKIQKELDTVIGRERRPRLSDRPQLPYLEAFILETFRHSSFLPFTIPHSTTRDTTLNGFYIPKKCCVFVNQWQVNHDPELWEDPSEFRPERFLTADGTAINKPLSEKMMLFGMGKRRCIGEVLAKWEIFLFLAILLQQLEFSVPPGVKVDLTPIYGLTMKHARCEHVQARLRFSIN
Procedure, shortened: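 Inhibition was calculated relative to 57 uM furafylline (full inhibition). The reaction used human CYP1A2 at 20nM with Luciferin-ME at its Km, 100uM, driven by an NADPH-regenerating system for 60 min at room temperature.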

[4] = NFAT Signaling Pathway (AID 444; active = well fitted curve in either direction with a large enough effect, not every such curve was filed as active;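 note: carbachol stimulus at about its EC50 of 1 µM final; % is set by controls: 0 for no effect and ±100 for the full control effect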); settings: Jurkat NFAT-bla M1, carbachol, beta-lactamase ratio, 5 h; at 7.69 µM (top of the series) unless noted
Procedure, shortened: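 Jurkat cells carrying an NFAT-driven β-lactamase reporter and co-transfected muscarinic M1 receptor were treated with compound plus carbachol (1 uM final, an EC50 level) for 5 h at 37 °C. CCF4 loading followed for 1 h at RT; 460/530 nm ratio gave %activity.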

[5] = Stat Signaling Pathway (AID 446; active = well fitted curve in either direction with a large enough effect, not every such curve was filed as active;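 note: ME-180 cervical cancer cells given 40 pM IL-6 alongside compound; SIE-controlled beta-lactamase reporter measured as 460/530 nm FRET emission ratio; % is set by controls: 0 for no effect and ±100 for the full control effect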); settings: ME-180 SIE beta-lactamase reporter, IL-6 stimulated, 5 h; at 7.69 µM (top of the series) unless noted
Procedure, shortened: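 Screening format detects activators and inhibitors alike: ME-180 SIE-bla cells stimulated at 40 pM IL-6 for 5 hrs with compound, then dual-emission beta-lactamase read at 405 nm excitation.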

[6] = molecular target: Glucocorticoid receptor (Homo sapiens) (UniProt P04150); assay: GR-GFP Redistribution (AID 450;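 active = compounds whose dose series gives a full or clear partial fitted curve of increased nuclear translocation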; note: potency is the fitted concentration of half-maximal effect); settings: U2OS GR-GFP nuclear translocation, laser cytometry, 2 h
Glucocorticoid receptor (Homo sapiens), sequence (P04150 whole entry, looked up, the tested form may be a part): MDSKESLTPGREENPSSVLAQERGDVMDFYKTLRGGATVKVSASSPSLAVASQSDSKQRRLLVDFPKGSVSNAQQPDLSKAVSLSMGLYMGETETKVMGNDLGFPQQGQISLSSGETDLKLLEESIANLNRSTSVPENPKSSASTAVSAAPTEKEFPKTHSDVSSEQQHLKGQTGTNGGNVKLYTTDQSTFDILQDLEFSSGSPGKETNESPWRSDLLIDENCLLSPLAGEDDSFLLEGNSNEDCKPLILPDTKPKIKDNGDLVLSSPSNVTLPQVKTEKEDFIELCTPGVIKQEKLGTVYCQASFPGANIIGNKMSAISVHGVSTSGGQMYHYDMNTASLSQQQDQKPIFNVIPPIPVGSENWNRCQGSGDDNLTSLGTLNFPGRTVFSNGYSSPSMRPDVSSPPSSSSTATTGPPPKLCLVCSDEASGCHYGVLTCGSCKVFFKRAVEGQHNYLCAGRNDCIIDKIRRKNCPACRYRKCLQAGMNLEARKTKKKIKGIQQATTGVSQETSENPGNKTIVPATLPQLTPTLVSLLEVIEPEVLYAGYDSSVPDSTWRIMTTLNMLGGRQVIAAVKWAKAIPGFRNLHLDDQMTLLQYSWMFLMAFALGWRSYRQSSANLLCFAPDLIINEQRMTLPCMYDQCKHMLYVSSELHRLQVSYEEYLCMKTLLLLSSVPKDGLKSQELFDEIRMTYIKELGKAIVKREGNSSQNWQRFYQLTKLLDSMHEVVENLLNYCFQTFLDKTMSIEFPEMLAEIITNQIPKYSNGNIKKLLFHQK

[7] = molecular target: Glucocorticoid receptor (Homo sapiens) (UniProt P04150); assay: GR-EFC Redistribution (AID 451; calls by dose curve; note: potency is the fitted concentration of half-maximal effect); settings: CHO-K1 GR-EFC translocation, beta-gal luminescence, 2 h
Procedure, shortened: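 CHO-K1 cells stably expressing nuclear-localized β-gal enzyme acceptor and GR fused C-terminally to the enzyme donor fragment; ligand-driven nuclear translocation restores β-gal by complementation. Compounds titrated up to 46 uM final, 2 h at 37 °C; luminescence read.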

[8] = molecular target: Mitogen-activated protein kinase 10 (Mus musculus) (UniProt Q61831); assay: JNK3 AlphaScreen Assay (AID 530; active = well fitted curve in either direction with a large enough effect, not every such curve was filed as active;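 note: kinase came from lysate of stimulated human HepG2 cells; signal reports phosphorylation of biotinylated GST-cJun 1-79 at Ser73 with 10 µM ATP; % is set by controls: 0 for no effect and ±100 for the full control effect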)
Procedure, shortened: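 JNK3 came from HepG2 lysates pre-activated with IL-1beta and TNF-alpha and phosphorylated biotinylated GST-cJun (1-79) at 10 uM ATP, pH 7.6, room temperature. Compounds were titrated. AlphaScreen signal used anti-phospho-cJun (Ser73) antibody.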

[9] = molecular target: 3',5'-cyclic-AMP phosphodiesterase 4B (Homo sapiens) (UniProt Q07343); assay: qHTS Assay for Inhibitors of PDE-IV (AID 607; active = well fitted activation curve with a large enough effect in the main read-out, with a control signal flat, not every such curve was filed as active; note: % of control where 0% means no effect)
3',5'-cyclic-AMP phosphodiesterase 4B (Homo sapiens), sequence (Q07343 whole entry, looked up): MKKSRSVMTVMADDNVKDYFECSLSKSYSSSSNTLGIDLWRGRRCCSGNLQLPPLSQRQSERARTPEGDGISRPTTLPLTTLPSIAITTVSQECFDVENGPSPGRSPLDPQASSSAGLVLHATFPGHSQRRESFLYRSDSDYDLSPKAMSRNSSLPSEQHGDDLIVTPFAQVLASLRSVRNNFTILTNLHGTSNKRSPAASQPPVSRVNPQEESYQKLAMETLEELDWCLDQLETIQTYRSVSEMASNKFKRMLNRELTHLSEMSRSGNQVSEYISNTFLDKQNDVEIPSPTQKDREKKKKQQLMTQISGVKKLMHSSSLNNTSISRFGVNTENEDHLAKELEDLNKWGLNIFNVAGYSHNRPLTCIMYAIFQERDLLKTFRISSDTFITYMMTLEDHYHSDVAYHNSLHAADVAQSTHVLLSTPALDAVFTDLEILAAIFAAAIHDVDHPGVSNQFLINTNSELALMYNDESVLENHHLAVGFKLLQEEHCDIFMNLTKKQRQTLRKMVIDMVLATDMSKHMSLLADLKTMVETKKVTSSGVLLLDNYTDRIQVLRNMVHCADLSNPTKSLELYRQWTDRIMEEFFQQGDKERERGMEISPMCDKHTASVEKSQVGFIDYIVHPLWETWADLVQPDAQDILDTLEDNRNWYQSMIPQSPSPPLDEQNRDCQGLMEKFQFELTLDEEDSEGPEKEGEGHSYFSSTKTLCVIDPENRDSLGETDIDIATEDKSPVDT
Procedure, shortened: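 The readout is membrane depolarisation from a cAMP-sensing CNG channel, detected with a potential dye at ex 535/em 590. Cells were HEK293-derived (endogenous PDE-IV) at 1000 cells/well, titrated up to 22.9 uM final.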

[10] = qHTS Assay for Identification of Small Molecule Agonists for Hypoxia Response Element Signaling Pathway (AID 914; active = well fitted activation curve with a large enough effect in the signal ratio, with a control signal flat, not every such curve was filed as active; the % refers to the signal ratio; note: % of control where 0% means no effect); settings: ME-180 (cervical carcinoma) HRE-bla reporter, beta-lactamase ratio, CoCl2, 17 h; activation: active compounds read high
Procedure, shortened: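 qHTS titration; ME-180 HRE-bla cells; EC50 CoCl2 co-treatment, 17 h at 37 degrees Celsius; CCF4 dye, ex 405nm, em 460nm and 530nm; %Activity from ratio; AC50.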

[11] = molecular target: ATP-dependent 6-phosphofructokinase (Trypanosoma brucei brucei) (UniProt O15648); assay: qHTS Assay to Find Inhibitors of T. brucei phosphofructokinase: hit validation (AID 492961)
ATP-dependent 6-phosphofructokinase (Trypanosoma brucei brucei), sequence (O15648 whole entry, looked up): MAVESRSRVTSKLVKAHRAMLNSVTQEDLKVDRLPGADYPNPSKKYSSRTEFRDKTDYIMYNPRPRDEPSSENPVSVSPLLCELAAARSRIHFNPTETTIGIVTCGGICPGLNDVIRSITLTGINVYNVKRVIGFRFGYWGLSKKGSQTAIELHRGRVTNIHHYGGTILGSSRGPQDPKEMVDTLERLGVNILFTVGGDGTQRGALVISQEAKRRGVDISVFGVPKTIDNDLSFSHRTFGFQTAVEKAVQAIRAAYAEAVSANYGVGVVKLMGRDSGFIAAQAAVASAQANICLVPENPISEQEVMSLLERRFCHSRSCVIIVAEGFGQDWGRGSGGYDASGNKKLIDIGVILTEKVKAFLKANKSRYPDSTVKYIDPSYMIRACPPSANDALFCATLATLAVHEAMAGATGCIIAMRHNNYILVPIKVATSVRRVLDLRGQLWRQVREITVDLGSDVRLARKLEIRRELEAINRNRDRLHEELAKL
Procedure, shortened: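 Reaction: 0.1 M triethanolamine pH 8.0, 5 mM MgCl2, F6P 0.5 mM, ATP 0.1 mM, PFK 1.25 nM, 45 min RT. Read-out: ADP-Glo luminescence. Analysis: concentration-response fits, classed by r2 and efficacy.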

[12] = molecular target: Ubiquitin carboxyl-terminal hydrolase 1 (Homo sapiens) (UniProt O94782); assay: Inhibitors of USP1/UAF1: Pilot qHTS (AID 504865);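 note: rhodamine fluorescence freed from ubiquitin-rhodamine substrate followed over time; top concentration of the series differs between compounds; % is set by controls: 0 for no effect and ±100 for the full control effect; nearly all actives have a fitted effect of over 35% in size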
Ubiquitin carboxyl-terminal hydrolase 1 (Homo sapiens), sequence (O94782 whole entry, looked up): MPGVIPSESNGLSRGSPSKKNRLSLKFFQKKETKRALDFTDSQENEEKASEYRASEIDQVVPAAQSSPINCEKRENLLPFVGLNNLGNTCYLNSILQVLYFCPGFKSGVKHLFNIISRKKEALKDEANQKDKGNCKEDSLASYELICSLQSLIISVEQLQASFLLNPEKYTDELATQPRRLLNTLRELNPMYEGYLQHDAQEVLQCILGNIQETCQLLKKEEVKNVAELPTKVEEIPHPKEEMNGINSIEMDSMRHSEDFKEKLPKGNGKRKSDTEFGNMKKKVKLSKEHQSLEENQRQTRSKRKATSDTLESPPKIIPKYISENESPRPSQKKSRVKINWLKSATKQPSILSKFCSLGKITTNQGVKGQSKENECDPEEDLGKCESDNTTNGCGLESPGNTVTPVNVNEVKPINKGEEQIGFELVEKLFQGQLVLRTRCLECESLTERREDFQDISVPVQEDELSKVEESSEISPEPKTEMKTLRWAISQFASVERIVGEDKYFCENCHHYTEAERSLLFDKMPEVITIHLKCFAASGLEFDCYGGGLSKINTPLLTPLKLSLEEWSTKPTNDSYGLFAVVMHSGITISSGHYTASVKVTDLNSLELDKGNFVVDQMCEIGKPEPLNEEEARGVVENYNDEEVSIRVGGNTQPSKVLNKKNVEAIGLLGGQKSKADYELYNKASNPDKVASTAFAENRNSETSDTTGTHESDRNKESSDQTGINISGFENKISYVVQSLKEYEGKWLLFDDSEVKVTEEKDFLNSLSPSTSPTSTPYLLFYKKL
Procedure, shortened: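 USP1/UAF1 complex at 1 nM preincubated 15 min at room temperature with compound, then Ub-Rho substrate added at 150 nM final. Fluorescence (480/540 nm) read kinetically in 50 mM HEPES pH 7.8, 0.5 mM EDTA, 1 mM TCEP, 0.1 mg/ml BSA, 0.01% Tween-20.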

[13] = molecular target: Luciferin 4-monooxygenase (Photinus pyralis) (UniProt P08659); assay: Biochemical firefly luciferase enzyme assay for NPC (AID 624030);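 note: purified P. pyralis luciferase at 10 nM with luciferin and ATP substrate; 0% = DMSO and -100% = full luciferase inhibition by PTC124 control; nearly all actives have a fitted effect of over 70% in size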
Luciferin 4-monooxygenase (Photinus pyralis), sequence (P08659 whole entry, looked up): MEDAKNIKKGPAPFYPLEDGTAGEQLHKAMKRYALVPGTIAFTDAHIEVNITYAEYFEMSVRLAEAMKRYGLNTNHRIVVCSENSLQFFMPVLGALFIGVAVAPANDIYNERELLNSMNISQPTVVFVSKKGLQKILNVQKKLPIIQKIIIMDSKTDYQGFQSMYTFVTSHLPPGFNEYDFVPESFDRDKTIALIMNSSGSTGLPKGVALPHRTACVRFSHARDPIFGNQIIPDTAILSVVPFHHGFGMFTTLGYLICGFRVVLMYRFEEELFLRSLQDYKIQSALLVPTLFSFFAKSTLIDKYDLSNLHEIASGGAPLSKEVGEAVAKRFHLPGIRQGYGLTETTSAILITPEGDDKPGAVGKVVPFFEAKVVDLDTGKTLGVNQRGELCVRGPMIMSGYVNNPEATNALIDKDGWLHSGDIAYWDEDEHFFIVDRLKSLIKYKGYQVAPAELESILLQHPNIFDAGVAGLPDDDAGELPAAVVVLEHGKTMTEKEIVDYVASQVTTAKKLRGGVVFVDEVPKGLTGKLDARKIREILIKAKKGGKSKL
Procedure, shortened: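 Counter-screen for direct inhibition of the luciferase enzyme by approved-drug library compounds, run at 10 nM enzyme in 50 mM Tris acetate (final). Luminescence was read within 5 min of enzyme-buffer addition and normalized to PTC124 versus DMSO (0%).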

[14] = S16 Schwann cell PMP22 intronic element firefly luciferase assay (AID 624032);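 note: plate controls were DMSO for no effect and PTC124 positive control mean for full effect; nearly all actives have a fitted effect of over 30% in size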
Procedure, shortened: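 Rat S16 Schwann cells stably carrying a PMP22 intronic element-driven Fluc reporter were seeded overnight, then exposed to compounds for 24 h at 37 °C. Luminescence was normalized to PTC124 (positive control) and DMSO (0% activity).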

[15] = S16 Schwann cell PMP22 intronic element beta-lactamase assay (AID 624044; calls by dose curve;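 note: 0% = DMSO and -100% = potassium clavulanate positive control; nearly all actives have a fitted effect of over 15% in size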)
Procedure, shortened: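 Rat S16 Schwann cells with beta-Lac driven by a PMP22 intronic element, compound-treated 24 h at 37 °C. LiveBLAzer FRET B/G read: 460 nm normalized to potassium clavulanate vs DMSO; 535 nm FRET as viability; concentration-effect curves classified.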

[16] = qHTS profiling for inhibitors of Plasmodium falciparum proliferation (AID 504749);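 note: 0% = DMSO vehicle and full inhibition = artemisinin control; nearly all actives have a fitted effect of over 60% in size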; settings: P. falciparum in erythrocytes, SYBR Green DNA, 72 h, at 28.7 µM (top of the series)
Procedure, shortened: (§1)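 P. falciparum-infected erythrocytes (0.3% parasitemia, 2.5% hematocrit final) were exposed to compounds for 72 h at 37 C in 5% CO2, then lysed with SYBR Green buffer overnight at room temperature; parasite DNA fluorescence was normalized to artemisinin and DMSO controls.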

[17] = tested on: 3D7; assay: as above; settings: P. falciparum in erythrocytes, SYBR Green DNA, 72 h; series mostly up to 28.7 µM
Procedure, shortened: as §1

[18] = tested on: 7G8; assay: as above; settings: P. falciparum in erythrocytes, SYBR Green DNA, 72 h; series mostly up to 28.7 µM
Procedure, shortened: as §1

[19] = tested on: AA1029; assay: as above; settings: P. falciparum in erythrocytes, SYBR Green DNA, 72 h; series mostly up to 28.7 µM
Procedure, shortened: as §1

[20] = tested on: AS120; assay: as above; settings: P. falciparum in erythrocytes, SYBR Green DNA, 72 h; series mostly up to 28.7 µM
Procedure, shortened: as §1

[21] = tested on: ATS189; assay: as above; settings: P. falciparum in erythrocytes, SYBR Green DNA, 72 h; series mostly up to 28.7 µM
Procedure, shortened: as §1

[22] = tested on: C2A; assay: as above; settings: P. falciparum in erythrocytes, SYBR Green DNA, 72 h; series mostly up to 28.7 µM
Procedure, shortened: as §1

[23] = tested on: CP185; assay: as above; settings: P. falciparum in erythrocytes, SYBR Green DNA, 72 h; series mostly up to 28.7 µM
Procedure, shortened: as §1

[24] = tested on: CP191; assay: as above; settings: P. falciparum in erythrocytes, SYBR Green DNA, 72 h; series mostly up to 28.7 µM
Procedure, shortened: as §1

[25] = tested on: CP192; assay: as above; settings: P. falciparum in erythrocytes, SYBR Green DNA, 72 h; series mostly up to 28.7 µM
Procedure, shortened: as §1

[26] = tested on: CP194; assay: as above; settings: P. falciparum in erythrocytes, SYBR Green DNA, 72 h; series mostly up to 28.7 µM
Procedure, shortened: as §1

[27] = tested on: CP201; assay: as above; settings: P. falciparum in erythrocytes, SYBR Green DNA, 72 h; series mostly up to 28.7 µM
Procedure, shortened: as §1

[28] = tested on: CP203; assay: as above; settings: P. falciparum in erythrocytes, SYBR Green DNA, 72 h; series mostly up to 28.7 µM
Procedure, shortened: as §1

[29] = tested on: CP211; assay: as above; settings: P. falciparum in erythrocytes, SYBR Green DNA, 72 h; series mostly up to 28.7 µM
Procedure, shortened: as §1

[30] = tested on: CP215; assay: as above; settings: P. falciparum in erythrocytes, SYBR Green DNA, 72 h; series mostly up to 28.7 µM
Procedure, shortened: as §1

[31] = tested on: CP217; assay: as above; settings: P. falciparum in erythrocytes, SYBR Green DNA, 72 h; series mostly up to 28.7 µM
Procedure, shortened: as §1

[32] = tested on: CP237; assay: as above; settings: P. falciparum in erythrocytes, SYBR Green DNA, 72 h; series mostly up to 28.7 µM
Procedure, shortened: as §1

[33] = tested on: CP238; assay: as above; settings: P. falciparum in erythrocytes, SYBR Green DNA, 72 h; series mostly up to 28.7 µM
Procedure, shortened: as §1

[34] = tested on: CP247; assay: as above; settings: P. falciparum in erythrocytes, SYBR Green DNA, 72 h; series mostly up to 28.7 µM
Procedure, shortened: as §1

[35] = tested on: CP250; assay: as above; settings: P. falciparum in erythrocytes, SYBR Green DNA, 72 h; series mostly up to 28.7 µM
Procedure, shortened: as §1

[36] = tested on: CP252; assay: as above; settings: P. falciparum in erythrocytes, SYBR Green DNA, 72 h; series mostly up to 28.7 µM
Procedure, shortened: as §1

NS(=O)(=O)c1cc2c(cc1Cl)N[C@H](Cc1ccccc1)NS2(=O)=O
inactive: Potency [1] > 11.4 µM | activity change, negative = inhibition [2] -4.23% | activity change, negative = inhibition [4] 23.7% | activity, negative = inhibition [5] 1.94% | Potency [6] > 46 µM | Potency [7] > 9.22 µM | Potency [8] | Potency [9] | activation [10] 4.65% | outcome [11] | Potency [12] | outcome [13] | Potency [14] | outcome [15] | activity, negative = inhibition ([16]; parasite line A) 6.22% | activity, negative = inhibition ([16]; parasite line B) -2.36% | Potency [17] | Potency [18] | Potency [19] | Potency [20] | Potency [21] | Potency [22] | Potency [23] | Potency [24] | Potency [25] | Potency [26] | Potency [27] | Potency [28] | Potency [29] | Potency [30] | Potency [31] | Potency [32] | Potency [33] | Potency [34] | Potency [35] | Potency [36]
active: Potency [3] 3.16 µM
